Rows were chosen to be rich in hits. Some 8.1% of all compounds tested hit in one or more screens of this group.
ELG1 DNA repair – qHTS screen for small molecules that inhibit ELG1-dependent DNA repair in human embryonic kidney (HEK293T) cells expressing luciferase-tagged ELG1; HEK293T ELG1-luciferase reporter, luminescence, 16 h; DNA damage induced by 5-fluorouridine; AID 504467, 2011; 330,000 compounds, 2.3% hits; Potency, µM (highest dose often 46.1 µM), without a hit: at the highest dose activity change, negative = inhibition, most hits filed as inhibitors; also: % is scaled to controls: 0 for no effect and ±100 for the full control effect; nearly all actives have a fitted effect of over 55% in size
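5-Fluorouridine DNA damage + compound/DMSO, 2,000 cells/well, 16 h, 37 °C/5% CO2. ONE-Glo, 30 min RT, luminescence. Readout = decrease in reporter signal.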
KB-3-1 tox – qHTS assay for MDR1-selective chemotherapeutics: Primary screen using the parental adenocarcinoma cell KB-3-1; KB-3-1 viability, CellTiter-Glo ATP luminescence, 72 h; Potency, µM (series often up to 46.1 µM), actives largely listed as cytotoxic; 400,000 compounds, 1.4% hits; AID 1347075, 2019; also: % is scaled to controls: 0 for no effect and ±100 for the full control effect; nearly all actives have a fitted effect of over 60% in size
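Viability of parental KB-3-1 cells, measured by CellTiter-Glo luminescence, followed a 72 h incubation at 37 °C with pinned compounds in phenol-red-free DMEM containing 10% FBS.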
MCF10A rerep – A quantitative high throughput screen for small molecules that induce DNA re-replication in MCF 10a normal breast cells; MCF 10A DNA re-replication, Hoechst nuclear intensity, 48 h; Potency, µM (doses to about 46.1 µM), for the others: at the top dose activity, positive = re-replication, actives largely listed as activators; 350,000 compounds, 2.9% hits; also: % of control where 0% means no effect; nearly all actives have a fitted effect of over 50% in size
KB-V1 cytotox – qHTS assay for MDR1-selective chemotherapeutics: Primary screen using the drug-selected MDR subline cells KB-V1; KB-V1 MDR cells viability, CellTiter-Glo, 72 h; Potency, µM (doses to about 46.1 µM), actives largely listed as cytotoxic; 400,000 compounds, 3.4% hits; also: % is scaled to controls: 0 for no effect and ±100 for the full control effect; nearly all actives have a fitted effect of over 60% in size
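qHTS viability screen in drug-selected KB-V1 MDR cells: 72 h compound treatment at 37 degrees C, ATP luminescence end point.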
SW480 rereplic – A quantitative high throughput screen for small molecules that induce DNA re-replication in SW480 colon adenocarcinoma cells; SW480 DNA re-replication, Hoechst DNA content imaging, 48 h; Potency, µM (titrated, usually from 46.1 µM), inactives show top-dose re-replication activation, most hits filed as activators; 340,000 compounds, 1.8% hits; also: % of control where 0% means no effect; nearly all actives have a fitted effect of over 55% in size
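250 cells/well; 23 nL cpd via pin tool; 48 hr, 37 C, 5% CO2; Hoechst 40 min; imager read of total nuclear intensity, ex 405/em 500-530 nm.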
ELG1 FLuc counter – qHTS screen for small molecules that inhibit ELG1-dependent DNA repair: Hit Confirmation in Cell-Based Luciferin Assay; shares compounds with ELG1 DNA repair; cell-free firefly luciferase luminescence counter-screen, ViewLux; Potency, µM (doses to about 46.1 µM), inactives show at the top dose activity change, negative = inhibition, actives largely listed as inhibitors; 350 compounds, 3% hits; AID 624247, 2012; also: % is scaled to controls: 0 for no effect and ±100 for the full control effect
ELG1-Luc inh – HTS assay for small molecules that inhibit ELG1-dependent DNA repair in human embryonic kidney (HEK293T) cells expressing luciferase-tagged ELG1: Hit Confirmation; shares compounds with ELG1 DNA repair; HEK293T ELG1-luciferase levels, luminescence; cells co-treated with 5-fluorouridine; Potency, µM (series often up to 46.1 µM), without a hit: at the highest dose activity change, negative = inhibition, actives largely listed as inhibitors; 670 compounds, 68% hits; AID 624248, 2012; also: % is scaled to controls: 0 for no effect and ±100 for the full control effect; nearly all actives have a fitted effect of over 55% in size
ELG1-Luc MMS – MMS-stimulated human ELG1 repair inhibition, confirmed. shares compounds with ELG1 DNA repair. 670 compounds, 53% hits. Potency, µM (highest dose often 46.1 µM), inactives show top-dose activity change, negative = inhibition, usual class: inhibitors. HEK293T luciferase-tagged ELG1 level, MMS stimulated; also: % is scaled to controls: 0 for no effect and ±100 for the full control effect; nearly all actives have a fitted effect of over 60% in size
ELG1 5FU viab – qHTS screen for small molecules that inhibit ELG1-dependent DNA repair: Hit Confirmation with 5FU Viability | shares compounds with ELG1 DNA repair | cell viability with 5-FU, ELG1-dependent repair | Potency, µM (top dose mostly 46.1 µM), for inactives: at the highest dose activity change, negative = viability loss, actives largely listed as cytotoxic | 670 tested, under 10 active | AID 624250, 2012;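 also: ELG1-luc HEK293T cells cotreated with 5-fluorouridine at 10 µM final; viability measured 16 h after compound addition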
ELG1 MMS cell – qHTS screen for small molecules that inhibit ELG1-dependent DNA repair: Hit Confirmation with MMS Viability. shares compounds with ELG1 DNA repair. Cell viability with MMS, ELG1-dependent DNA repair. Potency, µM (highest dose often 46.1 µM), inactives show top-dose activity change, negative = viability loss, actives largely listed as cytotoxic. 670 compounds, 33% hits;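 also: ELG1-luc HEK293T cells co-treated with 10 µM MMS; viability read 16 h after compound addition; % is scaled to controls: 0 for no effect and ±100 for the full control effect; nearly all actives have a fitted effect of over 60% in size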
Cell viab unstim – qHTS screen for small molecules that inhibit ELG1-dependent DNA repair: Hit Confirmation with Unstimulated Viability Assay. 900 compounds, 8% hits. Potency, µM (titrated, usually from 45.9 µM), for inactives: at the highest dose activity change, negative = loss of viability, actives largely listed as cytotoxic. shares compounds with ELG1 DNA repair. cell viability counter-screen, unstimulated, luminescence;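 also: compound exposure lasted 16 hours before reading; % is scaled to controls: 0 for no effect and ±100 for the full control effect; nearly all actives have a fitted effect of over 55% in size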
FLuc biochem – qHTS screen for small molecules that inhibit ELG1-dependent DNA repair: Hit Confirmation in Biochemical Luciferin Assay; Potency, µM (series often up to 57.5 µM), for inactives: at the highest dose activity, negative = inhibition, hits mostly inhibitors; AID 624253, 2012; purified firefly luciferase, luminescence counter-screen; shares compounds with ELG1 DNA repair; 350 compounds, 10% hits; also: % is scaled to controls: 0 for no effect and ±100 for the full control effect
* hit, by the source's call; i = inactive; ? = inconclusive; · = no result given; [ ] = dose if it differs, or a comment. Calls follow the shape of the dose curve; as a rule, active = well fitted curve in the direction sought with a large enough effect; inconclusive = small, poorly fitted or top-dose-only effect, or another doubt; inactive = no such curve, though single readings can be large; an effect the other way counts as inactive or inconclusive. Potency is read from the fitted curve at half-maximal effect.

SMILES | ELG1 DNA repair | KB-3-1 tox | MCF10A rerep | KB-V1 cytotox | SW480 rereplic | ELG1 FLuc counter | ELG1-Luc inh | ELG1-Luc MMS | ELG1 5FU viab | ELG1 MMS cell | Cell viab unstim | FLuc biochem
C[C@@H]1C[C@H](C)C[C@H](C)[C@@H](O)CC(=O)O[C@H]([C@H]2CCC[C@H]2C(=O)O)C/C=C/C=C(/C#N)[C@H](O)[C@@H](C)C1 | · | · | · | · | · | ? | 0.4µM* | 0.79µM* | ? | 6.3µM* | ? | 5%
O=P(C(Cl)Cl)(N1CCCCC1)N1CCCCC1 | -1% | i | 11% | i | -1% | · | · | · | · | · | · | ·
CN1CCN(c2ccc(S(C)(=O)=O)cc2[N+](=O)[O-])CC1 | 14% | i | -2% | i | -2% | · | · | · | · | · | · | ·
COC(C)(C)CCCC(C)C/C=C/C(C)=C/C(=O)OC(C)C (stereo not given) | 12% | i | -15% | i | -30% | · | · | · | · | · | · | ·
CCCCCCCCCCCCCC(=O)O[C@@H]1[C@@H](C)[C@@]2(O)[C@H](C=C(CO)C[C@]3(O)C(=O)C(C)=C[C@@H]23)[C@@H]2C(C)(C)C12OC(C)=O (stereo not given in full) | · | · | · | · | · | 79% | · | · | · | · | ? | ?
O=C(Nc1ccncc1)c1cccn(Cc2ccccc2)c1=O | 3.3µM* | ? | 0% | 5.8µM* | 11% | · | 8% | 2.2µM* | 2% | 2.5µM* | ? | ·
CC(=O)O[C@H]1C[C@@H](O[C@@H]2[C@H](C)O[C@H](O[C@@H]3[C@H](C)O[C@H](O[C@@H]4CC[C@@]5(C)[C@@H](CC[C@]6(C)[C@]5(C)C[C@H](O)[C@]5(C)[C@@H](C7=CC(=O)OC7)CC[C@@]56O)C4)C[C@@H]3O)C[C@@H]2O)O[C@@H](C)[C@H]1O[C@H]1O[C@@H](CO)[C@@H](O)[C@@H](O)[C@@H]1O | · | · | · | · | · | ? | 1.1µM* | 0.6µM* | ? | 1.7µM* | ? | 3%[35.2 µM]
O=C(Nc1ccccc1)c1cccn(Cc2ccccc2)c1=O | 0% | ? | 18% | ? | -136% | · | · | · | · | · | · | ·
C[C@@H]1C[C@@H]2[C@H]([C@H]3C=C(COC(=O)c4ccccc4)[C@@H](O)[C@]4(O)[C@@H](O)C(OC(=O)c5ccccc5)=C[C@@]14C3=O)C2(C)C | · | · | · | · | · | 96% | · | · | · | · | ? | -1%
CO/C1=C\C(C)=C\[C@@H](C)[C@@H](O)[C@H](C)C/C(C)=C/C=C/[C@H](OC)[C@H]([C@@H](C)[C@@H](O)[C@H](C)[C@H]2C[C@@H](O)[C@H](C)[C@@H](C(C)C)O2)OC1=O | · | · | · | · | · | 5% | -3% | -19% | -8% | ? | ? | -1%
Fc1ccc2c(c1)nnn2C1CCN(Cc2nnnn2CCc2ccccc2)CC1 | -23% | i | 1% | i | -19% | · | · | · | · | · | · | ·
CC(=O)OCC1=C[C@H]2[C@@H]3C(C)(C)[C@]3(OC(=O)Cc3ccccc3)C[C@@H](C)[C@]2(O)[C@@H]2C=C(C)C(=O)[C@@]2(O)C1 | · | · | · | · | · | · | · | · | · | · | ? | ·
C=CC(=O)OCCO | · | i | ? | i | -3% | · | · | · | · | · | · | ·
COc1ccc2cc1Oc1ccc(cc1)C[C@H]1c3cc(c(OC)cc3CCN1C)Oc1c(OC)c(OC)cc3c1[C@@H](C2)N(C)CC3 | -7% | i | -13% | i | ? | · | · | · | · | · | · | ·
COc1ccc(C(=O)CC2(CC(=O)c3ccc(OC)cc3)C(=O)N(C)C(=O)N(C)C2=O)cc1 | 1.6µM* | i | -5% | i | -7% | · | 0.5µM* | 3% | ? | 1% | -4% | ·
CN(C)C(Cc1ccccc1)C(=O)c1c[nH]c2ccccc12 (stereo not given) | 15% | i | -4% | i | -2% | · | · | · | · | · | · | ·
C[C@H](CCC(=O)O)[C@H]1CC[C@@H]2[C@@H]3[C@@H](O)C[C@H]4C[C@@H](O)CC[C@@]4(C)[C@H]3CC[C@@]21C | · | · | -6%[20.6 µM] | · | -4%[20.6 µM] | · | · | · | · | · | · | ·
CC1OC(=O)C(C(C)C)NC(=O)C(C(C)C)OC(=O)C(C(C)C)NC(=O)C(C)OC(=O)C(C(C)C)NC(=O)C(C(C)C)OC(=O)C(C(C)C)NC(=O)C(C)OC(=O)C(C(C)C)NC(=O)C(C(C)C)OC(=O)C(C(C)C)NC1=O (stereo not given) | · | · | · | · | · | ? | 12% | 0.035µM* | ? | 0.079µM* | 0.035µM* | 4%
COC(=O)C1=C(c2ccc3ccccc3c2)C[C@@H]2CC[C@H]1N2C(=O)N1CCOCC1 | -12% | i | ? | i | 0% | · | · | · | · | · | · | ·

Source: PubChem BioAssay (National Center for Advancing Translational Sciences (NCATS))
